Measurements taken from PubChem BioAssay AID1006 (Sanford-Burnham Center for Chemical Genomics, 2008).
The whole screen tested about 200,000 compounds, of which about 3,000 (1.5%) were called active. This is one part of a sample in which actives are shown more often than they occur. Unmarked numbers belong to inactive results.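 How the source made its calls: active means inhibition above about 50% when tested at 10 µM (limit read from the data); inactive means the rest.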

What follows are molecules tested against Luciferin 4-monooxygenase (Photinus pyralis) (UniProt P08659) (assay: inhibition of purified FLuc reporter enzyme – biochemical, luminescence, ATPLite, artefact control for luciferase-based inhibitor screens, primary screen (AID 1006)). Details: ATPLite firefly luciferase biochemical luminescence, 10 min; at 10 µM; active compounds read high.
Luciferin 4-monooxygenase (Photinus pyralis), sequence (P08659 whole entry, looked up): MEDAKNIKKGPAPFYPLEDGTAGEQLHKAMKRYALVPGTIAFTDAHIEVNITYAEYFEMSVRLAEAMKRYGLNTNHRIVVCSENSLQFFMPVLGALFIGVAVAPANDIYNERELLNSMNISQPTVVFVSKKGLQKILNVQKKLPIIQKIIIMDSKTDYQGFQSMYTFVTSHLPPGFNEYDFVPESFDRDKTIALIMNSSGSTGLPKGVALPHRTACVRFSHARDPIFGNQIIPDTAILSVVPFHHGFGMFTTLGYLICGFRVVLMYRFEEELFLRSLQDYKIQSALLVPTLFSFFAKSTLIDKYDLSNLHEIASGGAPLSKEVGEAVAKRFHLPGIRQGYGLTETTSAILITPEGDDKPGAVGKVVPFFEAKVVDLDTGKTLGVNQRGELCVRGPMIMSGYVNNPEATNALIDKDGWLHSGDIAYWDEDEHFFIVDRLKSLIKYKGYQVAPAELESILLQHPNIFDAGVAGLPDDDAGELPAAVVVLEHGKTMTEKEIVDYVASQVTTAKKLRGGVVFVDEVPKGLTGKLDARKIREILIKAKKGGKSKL
Work on `COc1cccc(/C=N/NC(=O)c2cccc([N+](=O)[O-])c2)c1OS(=O)(=O)c1ccc(C)cc1` yielded an inhibition of -9.9%.
For `Cc1ccsc1C(=O)OCC(=O)c1cc(C)n(CC2CCCO2)c1C` (stereo not drawn), the inhibition was 90.3% (active).
Work on `COc1cccc(OC)c1C(=O)NC(=S)NCc1ccco1` yielded an inhibition of -2.1%.
`Cc1cccc(C)c1NC(=O)C1(C)c2cccc[n+]2CC(=O)N1Cc1cccs1` (stereo not drawn) was tested, and the inhibition was 0.5%.
For `CNC(=O)c1cc2c(ccc3ccccc32)oc1=N`, the inhibition was 7.1%.
`Cc1cc(C)cc(C(=O)N(CCc2ccccc2)C2=CC3CCC(C2)N3C)c1` (stereo not drawn) was tested, and the inhibition was -2.2%.
`CN(C)c1nccc(NCc2ccccc2)c1C#N` gave an inhibition of -1.3%.
Molecule `CCc1ccc(OCC(=O)OCC(=O)c2c(N)n(C)c(=O)n(C)c2=O)cc1` has an inhibition of -11.1%.
In the case of `COc1ccc(OCC(=O)NNC(=O)c2cccc(C)c2)cc1`, the inhibition is reported as -0.5%.
`COc1ccc(C(=O)OCC(=O)NC(=O)CCSc2ccccc2)cc1` showed an inhibition of -0.8%.
For `COc1cccc(C(=O)Nc2ccc(NC(=O)c3ccco3)cn2)c1`, the inhibition was 6.5%.
`COc1cc(OC)c(C2=NOC(C(=O)Nc3c(C)n(C)n(-c4ccccc4)c3=O)C2)cc1Cl` (stereo not drawn) gave an inhibition of -5.5%.
For `CCNC(=O)CCc1nc(-c2ccc(C(C)(C)C)cc2)no1`, the inhibition was 52.3% (active).
`CN(c1nc2ccccc2n2c(-c3ccco3)nnc12)S(=O)(=O)c1ccccc1` gave an inhibition of -2.9%.
Molecule `COc1ccc2nc(Nc3nc(-c4cc5ccccc5oc4=O)cs3)sc2c1` has an inhibition of 40.7%.
`CCn1c(=S)[nH]c2sc3c(c2c1=O)CCCCC3` was tested, and the inhibition was -1.8%.
`Cc1cccc(NC(=O)CN2C(=O)c3ccccc3C2=O)c1C` gave an inhibition of -4%.
For `COC(=O)c1ccc(-c2noc(CN(Cc3ccccn3)CC3CCCO3)n2)cc1` (stereo not drawn), the inhibition was 4.4%.
Molecule `COCCn1c(Cc2cccn2C)nnc1SCC(=O)Nc1nccs1` has an inhibition of -5.3%.
With `Cc1cc(C(=O)COC(=O)C2CC2)c(C)n1-c1ccc(F)cc1` the inhibition was 95% (active).
For `CCn1nc(C)cc1C(=O)N1CCCC(C(=O)c2cccc(OC)c2)C1` (stereo not drawn), the inhibition was 5.6%.
`Nc1nnc(SCC(=O)OCc2ccc(Cl)c(Cl)c2)s1` gave an inhibition of -3.7%.
`CC/C(O)=C1\C(=O)CC(C)(C)CC1=NCCc1nc2ccccc2[nH]1` gave an inhibition of -2.7%.
With `Cc1cc(/C=N/NC(=O)c2cccnc2)c(C)n1CC(C)C` the inhibition was 63.5% (active).
In the case of `Cc1ccc(-c2cc(C(=O)N/N=C/C=C/c3ccco3)c3ccccc3n2)cc1C`, the inhibition is reported as 73.1% (active).
`CCc1nnc(NC(=O)[C@@H](NC(=O)c2cccc(C)c2)C(C)C)s1` gave an inhibition of -3.8%.
With `Cc1ccnc(Nc2nc3ccccc3s2)n1` the inhibition was 34.9%.
With `COc1cc(CN2CCNC(=O)C2CC(=O)NCCc2ncccc2C)cc(OC)c1` (stereo not drawn) the inhibition was -1.3%.
`CC(Oc1ccccc1)C(=O)Nc1oc(-c2ccco2)c(-c2ccco2)c1C#N` (stereo not drawn) showed an inhibition of -6.2%.
With `O=C(NC1CCCC1)c1ccc(Br)s1` the inhibition was 3.5%.
`COc1ccc(C2=NOC(COC(=O)c3ccc4ccccc4n3)C2)cc1` (stereo not drawn) showed an inhibition of 3.5%.
In the case of `Brc1ccc2nc(N3CCCC3)sc2c1`, the inhibition is reported as 35.9%.
`CCC(=O)NC(=Nc1nc2ccccc2s1)NC(=O)CC` was tested, and the inhibition was 11.6%.
`COc1ccc(NC(=O)C2CCCN(S(=O)(=O)c3cccc4cccnc34)C2)cc1` (stereo not drawn) showed an inhibition of -0.5%.
In the case of `COc1ccc(NC(=S)N2CCCC(CO)C2)c(OC)c1` (stereo not drawn), the inhibition is reported as -2.4%.
In the case of `O=C(CN1CCC(O)(c2ccccc2)CC1)Nc1ccc2c(c1)OCCO2`, the inhibition is reported as -7.8%.
`Cc1ccc(C2=N/C(=C\c3ccc(OS(=O)(=O)c4ccc(C)cc4)cc3)C(=O)O2)cc1` gave an inhibition of -8.9%.
For `O=C(O)C1C2CC2CN1C(=O)c1ccc(Cl)cc1Cl` (stereo not drawn), the inhibition was -5%.
With `O=C(CCCN1C(=O)/C(=C/c2ccccc2)SC1=S)Nc1ccc(O)cc1` the inhibition was 57.6% (active).
For `N/C(=N\OC(=O)CCC1CCCCC1)c1ccccn1`, the inhibition was 71.2% (active).
With `Cc1ccnc(NC(=O)c2ccoc2C)c1` the inhibition was 18.1%.
`CCC(=O)N1CCC(C(N)=O)(N2CCCCC2)CC1` gave an inhibition of -4.7%.
For `O=C1CC(c2ccccc2)=NN1c1ccc([N+](=O)[O-])cc1`, the inhibition was -2.5%.
`CCNC(=O)CC1C(=O)N(c2ccc(F)cc2)C(=O)N1CCc1sccc1C` (stereo not drawn) gave an inhibition of -3.3%.
With `O=C(Nc1ccc2c(c1)CCC2)c1ccc(Br)s1` the inhibition was 57.1% (active).
With `O=C(CC(=O)N/N=C\c1cccc(Cl)c1Cl)NCc1ccccc1` the inhibition was -7.3%.
In the case of `CCOc1ccc(N2C(=O)CN(c3cccc4ccccc34)C2=S)cc1`, the inhibition is reported as -3.3%.
`CC(C)(c1ccccc1)c1ccc(OCCN)cc1` showed an inhibition of -11.4%.
In the case of `N=c1c2c(-c3ccccc3)c(-c3ccccc3)n(Cc3ccccc3)c2ncn1CCCO`, the inhibition is reported as -2.7%.
Molecule `Cc1cccc(NC(=O)NC(=S)NC(=O)c2ccccc2)c1` has an inhibition of 12.7%.
In the case of `COc1cc(NC(=O)COc2ccccc2Cl)ccc1NC(=O)C(C)C`, the inhibition is reported as -2.5%.
In the case of `COc1ccc(-n2cc(CNC3CCOCC3)c(-c3cccc(F)c3)n2)cc1`, the inhibition is reported as -2.3%.
In the case of `CCOc1ccc(N=Cc2c(O)n(-c3cccc(C)n3)c(=O)c3ccccc23)cc1`, the inhibition is reported as -1%.
`COc1ccc(/C=C/C(=O)Nc2ccc(C34CC5CC(CC(O)(C5)C3)C4)cc2)cc1OC` was tested, and the inhibition was 57.2% (active).
For `COc1cccc(C(=O)Nc2ccc(N3CCCC3)cc2)c1`, the inhibition was 67.6% (active).
For `O=C(Nc1cccc(S(=O)(=O)Nc2ccc(Cl)cc2)c1)c1ccc2c(c1)OCCO2`, the inhibition was -5.3%.
With `N/C(=N\OC(=O)CCc1ccccc1)c1cccnc1` the inhibition was 14.6%.
With `O=C(O)c1ccc(/C=N/NC(=O)c2ccc(Br)cc2)cc1` the inhibition was 15.3%.
For `CC(=C/c1ccccc1)/C=N/NC(=O)c1cc(C)oc1C`, the inhibition was 78.3% (active).
`COc1ccc(/C=N/Nc2nc3ccccc3c(=O)[nH]2)cc1` was tested, and the inhibition was 59.4% (active).
For `N/C(=N\OC(=O)CC1CCCCC1)c1ccccc1`, the inhibition was 90.2% (active).
For `C=CCn1c(C)cc(C2=NNC(=NCC)SC2)c1C`, the inhibition was 96.5% (active).
Molecule `CCC(C)(NC(=O)c1ccccn1)C(=O)NC1CCCCC1` (stereo not drawn) has an inhibition of -4.6%.
With `C(=N\Nc1ccc2ccccc2n1)/c1ccc2c(c1)OCO2` the inhibition was 87.4% (active).
In the case of `Cc1ccc(-c2cc(C(F)(F)F)n3ncc(C(=O)N4CCCCC4c4cccnc4)c3n2)cc1` (stereo not drawn), the inhibition is reported as -6.3%.
Work on `c1ccc(-n2nnnc2-c2cccnc2)cc1` yielded an inhibition of -0.4%.
Work on `NC(=O)C1CCN(C(=O)COc2cccc3cccnc23)CC1` yielded an inhibition of -10%.
`O=C(Nc1ccn(Cc2ccc(F)cc2)n1)c1ccncc1` was tested, and the inhibition was 0.9%.
`O=C(Nc1ccccc1)c1ccc2c(c1)OCO2` showed an inhibition of 34.2%.
For `COc1ccc(NC(C(=O)Nc2cccc(C(C)=O)c2)c2ccccc2)cc1` (stereo not drawn), the inhibition was 1.7%.
Molecule `Cc1ccsc1C(=O)OCC(=O)c1cc2ccccc2o1` has an inhibition of 1.6%.
In the case of `CC(=O)c1sc(NC(=O)c2cccc3ccccc23)nc1C`, the inhibition is reported as -4.9%.
With `CCCCn1c(=O)c(C(C)=O)c(O)c2ccccc21` the inhibition was -1.3%.
`O=C(/C=C/c1ccc2c(c1)OCO2)NCc1ccc(F)cc1` gave an inhibition of 1.2%.
With `COc1cccc(C(=O)Nc2cc3c(cc2Br)OCCCO3)c1` the inhibition was 64.3% (active).
With `Cc1cccc(C(=O)c2cccc(C)c2)c1` the inhibition was -6.1%.
`Cc1ccc(CN2CCN(Cc3ccc(OCCO)cc3)CC2CCO)o1` (stereo not drawn) was tested, and the inhibition was -7%.
For `O=C(CSc1ccc(/C=N/NC(=O)c2cccc(F)c2)o1)Nc1ccccc1`, the inhibition was 3.7%.
With `O=C(CSc1nc2ccccc2[nH]1)c1cccs1` the inhibition was 5.4%.
With `Oc1ccc(-c2[nH]ncc2-c2nc3ccccc3s2)c(O)c1` the inhibition was -7.2%.
`O=C(NCCc1ccccn1)c1cc(-c2ccc(Cl)cc2)nc2ccccc12` was tested, and the inhibition was 1.6%.
Work on `CCOc1ccc(/C=C(/NC(=O)c2ccccc2)C(=O)NCCC(=O)O)cc1` yielded an inhibition of -10.4%.
Molecule `c1ccc2c(NC3C4CC5CC(C4)CC3C5)nc(N3CCOCC3)nc2c1` (stereo not drawn) has an inhibition of -8.2%.
`COc1ccccc1C(=O)NNC(=O)c1ccc(NC(=O)c2ccccc2)cc1` showed an inhibition of -1.7%.
In the case of `CCC(C)N(C)C1CCN(C(=S)Nc2ccc(OC)cc2)CC1` (stereo not drawn), the inhibition is reported as -0.3%.
For `COc1ccc(/C=N/Nc2nc3ccccc3o2)cc1OC`, the inhibition was 11.5%.
For `Cc1cccc(C2=N/C(=C/c3cccs3)C(=O)O2)c1`, the inhibition was 88.5% (active).
Work on `Cc1ccc(CNC(=O)CC2Sc3ccccc3NC2=O)cc1` (stereo not drawn) yielded an inhibition of -6.5%.
In the case of `O=C(N/N=C/C=C/c1ccco1)c1cccs1`, the inhibition is reported as 12.4%.
For `O=C(O)c1ccc(N/N=C/c2cn(-c3ccccc3)nc2-c2cccs2)cc1`, the inhibition was 92.2% (active).
`CCCCSc1nnc(-c2ccc(C)cc2)o1` was tested, and the inhibition was 50.5% (active).
Molecule `COc1ccc(C(=O)NNC(=O)c2cc(C)[nH]n2)cc1` has an inhibition of -3.5%.
In the case of `Cc1cccc(NC(=O)/C=C/c2ccc3c(c2)OCO3)n1`, the inhibition is reported as 89.3% (active).
With `O=C(Nc1ccnc(-c2ccncc2)n1)c1cccs1` the inhibition was -0.6%.
`Cc1nc(-c2ccccc2)sc1C(=O)/C=C/N(C)C` showed an inhibition of 10.8%.
For `O=C(CCN1CCN(C/C=C/c2ccccc2)CC1)Nc1cccc(F)c1`, the inhibition was -5.5%.
Molecule `CCc1cc2c(=O)c(-c3nc4ccccc4n3C)c(CCCC(=O)O)oc2cc1OC(=O)C(C)(C)C` has an inhibition of 2.4%.
`O=c1c2c(nc3cc(-c4cccc(Cl)c4)[nH]n13)CCCC2` was tested, and the inhibition was 74.9% (active).
For `Cc1ccc(NC(=O)C2(N3CCC3=O)CCCCC2)cc1`, the inhibition was -9%.
Work on `N/C(=N\OC(=O)Cc1ccc([N+](=O)[O-])cc1)c1ccccn1` yielded an inhibition of 9.6%.
In the case of `N/C(=N\OC(=O)N1c2ccccc2Sc2ccccc21)c1ccc(Br)cc1`, the inhibition is reported as -3.4%.
In the case of `O=C(OCc1ccc([N+](=O)[O-])cc1)c1ccccn1`, the inhibition is reported as -6%.
Work on `COc1ccccc1N1CCN(CC(=O)NCCc2ccc(S(N)(=O)=O)cc2)CC1` yielded an inhibition of -3%.
